Measurements as given in PMC4336329 (PLoS ONE, 2015).
Among all 310,000 compounds or so, about 14,000 (4.5%) showed an effect of 50% or more. Effects have a minus sign here. For the sample, strong results were picked, then their nearest neighbours and some compounds at random.

biological target: human ether-à-go-go-related gene (hERG) potassium channel (human, UniProt Q12809); test: primary screen, population patch clamp on CHO cells stably expressing hERG; higher = less effect of the substance
Sequence (Q12809 whole entry, looked up): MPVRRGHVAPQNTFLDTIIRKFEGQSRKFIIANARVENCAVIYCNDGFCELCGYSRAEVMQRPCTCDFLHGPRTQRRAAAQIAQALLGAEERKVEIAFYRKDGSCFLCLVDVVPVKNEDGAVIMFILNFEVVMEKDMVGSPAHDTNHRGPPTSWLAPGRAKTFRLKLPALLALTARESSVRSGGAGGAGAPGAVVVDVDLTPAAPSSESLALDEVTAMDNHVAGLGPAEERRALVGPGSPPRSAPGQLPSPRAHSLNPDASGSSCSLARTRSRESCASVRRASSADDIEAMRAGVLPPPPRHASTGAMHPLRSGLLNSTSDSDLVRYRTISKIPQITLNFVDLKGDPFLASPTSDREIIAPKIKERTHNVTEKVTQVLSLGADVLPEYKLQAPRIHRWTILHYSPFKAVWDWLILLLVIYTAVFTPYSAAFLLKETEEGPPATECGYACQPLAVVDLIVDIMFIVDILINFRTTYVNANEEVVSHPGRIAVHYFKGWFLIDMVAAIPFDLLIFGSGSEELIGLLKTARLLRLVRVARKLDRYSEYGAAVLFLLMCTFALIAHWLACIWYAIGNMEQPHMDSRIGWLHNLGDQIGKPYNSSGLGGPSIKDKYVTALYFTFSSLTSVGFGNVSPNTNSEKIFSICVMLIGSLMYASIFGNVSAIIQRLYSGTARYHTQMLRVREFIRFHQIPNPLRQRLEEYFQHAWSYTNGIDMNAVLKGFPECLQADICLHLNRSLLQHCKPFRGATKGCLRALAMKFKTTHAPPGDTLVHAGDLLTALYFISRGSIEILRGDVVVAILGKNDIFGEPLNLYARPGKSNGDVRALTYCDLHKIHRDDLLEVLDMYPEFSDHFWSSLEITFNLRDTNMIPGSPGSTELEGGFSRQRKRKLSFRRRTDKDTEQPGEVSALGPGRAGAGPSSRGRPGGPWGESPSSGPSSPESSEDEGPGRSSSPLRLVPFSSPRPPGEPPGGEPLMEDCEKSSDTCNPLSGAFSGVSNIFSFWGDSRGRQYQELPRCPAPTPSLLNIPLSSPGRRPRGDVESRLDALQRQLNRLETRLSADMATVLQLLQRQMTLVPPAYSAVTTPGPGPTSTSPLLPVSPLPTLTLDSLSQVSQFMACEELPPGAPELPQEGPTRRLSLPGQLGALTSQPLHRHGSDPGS
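Further: peak tail current of the secondary pulse compared with the same well before compound.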

Row | Structure (SMILES) | hERG current change (%, negative = inhibition) at 10uM
1 | NN/C(=C\[N+](=O)[O-])Nc1ccc(Cl)cc1 | 13.6%
2 | COc1ccc(/C(N)=N/OC(=O)/C=C/c2ccccc2)cc1 | -37.2%
3 | Cn1c(CN2CCCC2)nc2cc(NC(=O)COc3ccc([N+](=O)[O-])cc3)ccc21 | -38.6%
4 | Cc1ccc(C2=NS(=O)(=O)N(C)C(C(=O)Nc3cc(C)n(CC(=O)N4CCCCC4)n3)=C2)cc1 | 10.3%
5 | CC1CCC(C(C)C)C(OC(=O)COC(=O)c2ccccc2N)C1 (stereo not drawn) | 9.64%
6 | O=C1C2C3C=CC(C4CC34)C2C(=O)N1c1cccc2ccccc12 (stereo not drawn) | -0.113%
7 | O=[N+]([O-])c1cccc(S(=O)(=O)c2ccc(NCCOCCO)c([N+](=O)[O-])c2)c1 | -38.3%
8 | CCc1cccc2c(C(=O)COC(=O)c3ccccc3)c[nH]c12 | 11.7%
9 | O=C(NCc1ccco1)C1CCC(N2C(=O)c3ccccc3C2=O)CC1 (stereo not drawn) | 1.59%
10 | CC(=O)Cc1nsc(NC(=O)c2cccc(F)c2)n1 | 12.5%
11 | Nc1ccc(N=Nc2ccccc2O)c(N)c1 | 10.9%
12 | Cc1cccc(C)c1-n1nnnc1C(C)(C)N1CCN(N=O)CC1 | 14.7%
13 | COc1ccc(-n2cc(CNC3CCN(C)CC3)c(-c3cccc(F)c3)n2)cc1 | -77.5%
14 | COc1ccc(N2CC(C(=O)OCC(=O)c3ccccc3)CC2=O)cc1 (stereo not drawn) | -9.34%
15 | O=C(CCC(=O)c1ccc(F)cc1)Nc1cccnc1 | 1.31%
16 | O=C(Nc1ccc(F)cc1)N1CCN(C/C=C/c2ccccc2)CC1 | -68.6%
17 | O=C(O)C1C2CCC(C2)C1C(=O)NCc1ccccn1 (stereo not drawn) | 16.1%
18 | CCc1noc(C)c1C(=O)Nc1cc(C(F)(F)F)ccc1-n1cncn1 | -21.3%
19 | COc1ccc(C(=O)Nc2nc3ccccc3s2)cc1 | 11.6%
20 | Cl.OC(COc1cccc2ccccc12)CN1CCN(c2ccccn2)CC1 (stereo not drawn) | -49.2%
21 | O=C(C1CCN(C2CCN(C/C=C/c3ccccc3)CC2)CC1)N1CCOCC1 | -53.4%

Row | Structure (SMILES) | hERG current change (%, negative = inhibition) at 10uM
22 | c1cc(-c2cn(C[C@H]3CC[C@@H]([C@@H]4CC[C@H](Cn5cc(-c6ccsc6)nn5)O4)O3)nn2)cs1 | -75.5%
23 | CC(C)CCNC(=O)CN(Cc1ccc2c(c1)OCO2)C(=O)CCC(=O)Nc1ccccn1 | -70.7%
24 | CCOCCCNC(=O)c1ccc(NC(=O)C2=CSCCO2)cc1 | 15.4%
25 | COc1ccc(C(c2nnnn2Cc2cccs2)N2CCN(c3ccccc3F)CC2)cc1OC.Cl (stereo not drawn) | -39.6%
26 | COc1ccc(N2Cc3ccccc3C2)cc1Cl | -59.9%
27 | CCOC(=O)CNc1c(-c2ccccc2)nc2ccc(Cl)cn12 | -64.4%
28 | Cc1cccc(-n2c(C)cc(C)c(C#N)c2=O)c1 | 7.18%
29 | O=C(O)c1cc(-c2cccc(Cl)c2)nc2nc(N3CCCCC3)sc12 | 8.18%
30 | CCc1nnc(NC(=O)CSc2ccc(-c3ccccc3OC)nn2)s1 | -7.08%
31 | COc1ccc(/C=C/C(=O)NC2CCN(Cc3ccccc3)CC2)cc1OC | -29%
32 | C=C1Cn2c(nnc2-c2ccc(Cl)cc2)S1 | -27.4%
33 | Cc1ccc2c(C(=O)CN3CCN(C4CCCCC4)CC3)c(C)[nH]c2c1 | -55.1%
34 | Cc1cc(=O)oc2cc(NC(=O)c3ccccc3Cl)ccc12 | 28%
35 | CC(C)CC(COCc1cccc(C(F)(F)F)c1)N1CCN(C(=O)c2cccc(C(F)(F)F)c2)CCC1=O (stereo not drawn) | -12%
36 | COc1cccc(CNC(=O)CCC2CCCN(C(=O)c3ccoc3)C2)c1 (stereo not drawn) | 24.9%
37 | O=C(CSc1nc(=O)n(CCCN2CCOCC2)c2c1CCCC2)Nc1cccc(F)c1 | -56.2%
38 | CCOc1ccccc1NC(=O)C(Sc1nnnn1C)c1ccccc1 (stereo not drawn) | -21.2%
39 | CCc1nnc(NC(=O)CSc2ncc(-c3ccccc3)n2CC)s1 | -17.9%
40 | CCN(CC)CCCN1CC(O)=C(c2nc3ccccc3s2)C1=N | -34.2%
41 | O=C(NCCCN1CCc2ccccc2C1)C1CCN(S(=O)(=O)N2CCC3(CC2)OCCO3)CC1 | -12.4%
42 | Cc1cc(=O)n2nc(N3CCCC(C(=O)NC4CCCCC4C)C3)sc2n1 (stereo not drawn) | 9.32%

Row | Structure (SMILES) | hERG current change (%, negative = inhibition) at 10uM
43 | COc1ccc(N2CCN(C(=O)Cc3ccc(OC)c(OC)c3)CC2)cc1 | 6.38%
44 | O=C1c2cccc3c(Nc4ccccc4Cl)c([N+](=O)[O-])cc(c23)C(=O)N1CCO | -22.8%
45 | CCOc1ccccc1N(C)C(=O)c1sc2ncn(CC(=O)N3CCCCC3C)c(=O)c2c1C (stereo not drawn) | 6.44%
46 | COC(=O)c1cc(C(=O)N2CCN(c3cccc(C)c3C)CC2)cc([N+](=O)[O-])c1 | -39.6%
47 | O=C(CSc1nnc(-c2ccc(Br)cc2)o1)N1CCN(C(=O)c2ccco2)CC1 | -54.6%
48 | O=C(c1ccc(CS(=O)Cc2ccccc2Cl)o1)N1CCN(c2cccc(Cl)c2)CC1 (stereo not drawn) | -41.8%
49 | COC(=O)Cn1c(CN2CCOCC2)nc2c1c(=O)[nH]c(=O)n2C | 3.43%
50 | NS(=O)(=O)c1ccc(N/N=C/c2ccc[nH]2)c([N+](=O)[O-])c1 | 0.228%
51 | O=C(Nc1ccc2c(c1)OCO2)c1ccc(N2C(=O)c3ccccc3C2=O)cc1 | -5.61%
52 | COc1cccc(C(=O)N2CCC(C(=O)NCc3ccco3)CC2)c1 | -14.9%
53 | O=C(CSc1cn[nH]n1)Nc1ccccc1C(F)(F)F | 8.13%
54 | CC(C)CC(C(=O)NCC1CCCO1)N(C(=O)Cn1nnc(-c2ccc(F)cc2)n1)c1cccc(C(F)(F)F)c1 (stereo not drawn) | -0.701%
55 | O=C(Nc1nccs1)c1ccc(COc2ccc(F)cc2)o1 | 8.63%
56 | Cc1ccc(C(=O)N/C(=C\c2cccs2)C(=O)NCCCn2ccnc2)cc1C | -61%
57 | COc1cc(Br)cc(CN2CCN(C/C=C/c3ccccc3)CC2)c1O | -32.1%
58 | COC(=O)CCCn1nc(NC(=O)COc2ccc(F)cc2)cc1C | -5.47%
59 | CC(N)C12CC3CC(CC(C3)C1)C2.Cl (stereo not drawn) | 14.1%
60 | CSc1ccc(C(=O)C2CCCN(Cc3cccnc3)C2)cc1 (stereo not drawn) | -53%
61 | Cl.OC(CN1C2=NCCCN2c2ccccc21)c1ccc2c(c1)OCO2 (stereo not drawn) | -70.2%
62 | COc1cccc(-c2cc(C(=O)NCCCn3ccnc3)c3ccccc3n2)c1 | -71.8%
63 | C=CCc1ccccc1OCC(O)CN1C(=O)c2ccccc2C1=O (stereo not drawn) | -27.2%

Row | Structure (SMILES) | hERG current change (%, negative = inhibition) at 10uM
64 | O=C(c1cc([N+](=O)[O-])ccc1N1CCOCC1)N1CCN(c2ccccc2)CC1 | -32.3%
65 | Cc1cc(C(=O)NC2CC(C)(C)Cc3c2cnn3-c2cccc(F)c2)nn1C (stereo not drawn) | -2.79%
66 | Cc1ccc(-n2c3c(cc(C(=O)NCC(=O)c4ccccc4)c2=O)C(=O)CCC3)cc1 | 10.2%
67 | CSc1cccc(NC(=O)C2C3C=CC4(O3)C2C(=O)N(CCN2CCOCC2)C4C(=O)NC2CCCCC2)c1 (stereo not drawn) | 9.21%
68 | CCC(=O)Nc1ccc(N2CCOCC2)c(S(=O)(=O)Nc2ccc(Cl)cc2)c1 | -25.2%
69 | CN(C)S(=O)(=O)c1cccc(NC(=O)COC(=O)c2cn(-c3ccccc3)nc2-c2ccccc2)c1 | 12.3%
70 | Cc1cc(C)n(-c2ccc(C(=O)N3CCc4ccccc43)cc2)n1 | -3.89%
71 | Cc1ccsc1C(=O)N1CCCC(N(C)Cc2ccccc2)C1 (stereo not drawn) | -13.9%
72 | CCOc1cc(C(=S)N2CCCCC2)ccc1OCC(=O)NCc1ccccc1 | -31.2%
73 | COc1ccc(-c2c(C#N)c(C)nc3c2C(=O)c2ccccc2-3)cc1 | -3.8%
74 | COc1ccccc1C(c1nnnn1Cc1ccccc1)N1CCN(C2CCCC2)CC1.Cl (stereo not drawn) | -35.5%
75 | COc1ccc(CN(Cc2cccnc2)C(=S)NCCc2ccccc2)cc1OC.O=C(O)C(=O)O | -50.5%
76 | O=C(c1ccc(F)cc1)N1CCN(c2ccc([N+](=O)[O-])c(N3CCOCC3)c2)CC1 | -58.3%
77 | COc1cc(C(=O)Nc2nc3ccc4nc(C)sc4c3s2)cc(OC)c1OC | -5.34%
78 | CCN1CCCC1CNCc1ccccc1OCc1ccc(F)cc1.Cl (stereo not drawn) | -65%
79 | CN(Cc1ccccc1F)C(=O)CN1CCN(S(=O)(=O)c2ccc3c(c2)OCCCO3)CC1 | -18.4%
80 | COc1cc(/C=C2/SC(=S)N(CC(=O)O)C2=O)ccc1OCC(=O)Nc1ccc(C)c(C)c1 | -6.69%
81 | CN(c1ccccc1)S(=O)(=O)c1cccc(NC(=O)Cc2ccc(Cl)cc2)c1 | 9.43%
82 | COc1ccc(N(CC(=O)N/N=C/c2cccnc2)S(=O)(=O)c2ccc(C)cc2)cc1OC | -14.2%
83 | Cc1cccc(NC(=O)c2sc3nc4c(c(-c5cccs5)c3c2N)CN(C)CC4)c1 | -51.6%
84 | CCn1cc(C(=O)NCCc2ccccc2)c(=O)c2cc(S(=O)(=O)N3CCCC3)ccc21 | 1.7%
